Screening results (PubChem BioAssay)
Shown are actives, neighbours in structure and some others; about 2.3% of the full set was active somewhere.
PDI inh: inhibitors of human protein disulfide isomerase; hit rate 0.052% among 350,000; PDI insulin aggregation turbidity, A650, 90 min; P07237; inhibition, % at 10 µM; AID 588391;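 active = mean inhibition across replicates of 30% or more, whatever share of single replicates reach that level; inconclusive = mean inhibition below 30% while every single replicate reaches 30%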
SIRT5 block: sirtuin-5 (human) deacylase inhibition. Purified SirT5, succinyl-peptide AMC, trypsin-coupled fluorescence. inhibition, % at 15 µM. AID 652115. hit rate 1.1% among 330,000. Q9NXA8; in the data active = inhibition above about 15%; inconclusive = no clear call, values can overlap the other calls
Target sequence (Q9NXA8 whole entry, looked up): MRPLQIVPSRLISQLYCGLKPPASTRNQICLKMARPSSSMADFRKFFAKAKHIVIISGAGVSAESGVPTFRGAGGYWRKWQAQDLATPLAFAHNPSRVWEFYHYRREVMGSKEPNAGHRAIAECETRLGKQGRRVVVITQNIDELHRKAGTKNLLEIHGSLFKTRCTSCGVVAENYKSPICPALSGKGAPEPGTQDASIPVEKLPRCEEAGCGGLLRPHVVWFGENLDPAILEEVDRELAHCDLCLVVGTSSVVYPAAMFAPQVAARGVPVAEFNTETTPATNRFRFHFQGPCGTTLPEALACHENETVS
ERp5 inh: blocks human ERp5 reductase activity on insulin | Q15084 | ERp5 insulin aggregation, absorbance 650 nm, 90 min | inhibition, % at 9.99 µM | hit rate 0.05% among 350,000;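 active = mean replicate inhibition above about 25%, with every replicate also reaching it, limit read from the data, passing the limit was not always enough; inconclusive = only one of those two criteria met; inactive = neither criterion met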
DENV2 CPE: inhibitors of DENV2 cytopathic effect; hit rate 1.7% among 350,000; DENV2-infected cells, cytopathic effect rescue, plate reader; CPE inhibition, % at 9.99 µM; in the data active = CPE inhibition above about 20%, passing the limit was not always enough; inconclusive = no clear call, values can overlap the other calls; tested in BHK-21 cells
Rtt109 HAT inh: inhibitors of Candida albicans Rtt109/Vps75 histone acetyltransferase; Q5AAJ8; purified Rtt109/Vps75, ThioGlo CoA-SH fluorescence, 4 h; inhibition, % at 34.9 µM; hit rate 0.16% among 330,000; AID 540336;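 active = inhibition of at least 50% in every replicate; inconclusive = best replicate reaches 50% inhibition but some replicates fall short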
Target sequence (Q5AAJ8 whole entry, looked up): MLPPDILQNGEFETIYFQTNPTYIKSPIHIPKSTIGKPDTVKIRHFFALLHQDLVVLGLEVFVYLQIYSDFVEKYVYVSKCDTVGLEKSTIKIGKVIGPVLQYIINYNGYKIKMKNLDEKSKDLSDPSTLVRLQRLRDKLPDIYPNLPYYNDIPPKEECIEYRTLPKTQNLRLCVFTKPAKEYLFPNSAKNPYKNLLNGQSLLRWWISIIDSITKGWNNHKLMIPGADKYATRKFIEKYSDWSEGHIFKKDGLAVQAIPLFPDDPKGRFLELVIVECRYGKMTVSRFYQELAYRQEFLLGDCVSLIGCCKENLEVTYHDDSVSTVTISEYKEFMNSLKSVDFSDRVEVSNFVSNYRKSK
Numbers stand for hits.

How did Cc1ccc(OCCOCCN2CCCC2)c(Br)c1 do in these assays?
PDI inh: inactive; SIRT5 block: inactive; ERp5 inh: inactive; DENV2 CPE: 44; Rtt109 HAT inh: inactive

How did CO[C@@H]1CC[C@@H]2CCN(C)C(=O)[C@@H](C)[C@H](OC)CN(C)C(=O)c3cc(C#N)ccc3OC[C@@H]1O2 do in these assays?
SIRT5 block: 19; ERp5 inh: inactive; DENV2 CPE: inactive

How did CO[C@H]1CN(C)C(=O)c2cc(NS(C)(=O)=O)ccc2OC[C@@H](C)N(C(=O)CN(C)C)C[C@H]1C do in these assays?
SIRT5 block: inactive; ERp5 inh: inactive; DENV2 CPE: inactive

How did CCCCSc1nc2c(cnn2-c2ccc(C)c(C)c2)c(=O)[nH]1 do in these assays?
PDI inh: inactive; SIRT5 block: inactive; ERp5 inh: inactive; DENV2 CPE: 50; Rtt109 HAT inh: inactive

Results for Cc1ccc(S(=O)(=O)N(C)C[C@@H]2OCCCC[C@@H](C)Oc3ccc(NC(=O)NC(C)C)cc3C(=O)N([C@H](C)CO)C[C@@H]2C)cc1 ?
SIRT5 block: inactive; ERp5 inh: inactive

What do the screens show for `COc1cc2c(c(OC)c1OC)[C@@]1(c3ccccc3)CCCC[C@H]1[C@@H]2NC(=O)C(F)(F)F`?
SIRT5 block: inactive; ERp5 inh: inactive; DENV2 CPE: 24

What do the screens show for `CCOc1cc(N2CCOCC2)c(OCC)cc1NC(=O)Cc1ccc(OC)c(OC)c1`?
PDI inh: inactive; Rtt109 HAT inh: inactive

How did O=C(c1cccc(F)c1)N1CC[C@@H]2[C@H]1c1cc(-c3ccccc3)ccc1N[C@@H]2CO do in these assays?
SIRT5 block: inactive; ERp5 inh: inactive; DENV2 CPE: 46

How did CCOC(=O)C1(C)CCN1C(=O)c1ccc(Cl)cc1Cl (configuration not stated) do in these assays?
PDI inh: inactive; SIRT5 block: inactive; ERp5 inh: inactive; DENV2 CPE: inactive

What do the screens show for `CCC(=O)Nc1ccc2c(c1)C(=O)N(C)[C@@H]1CC[C@H](CC(=O)NC3CCCC3)O[C@H]1CO2`?
SIRT5 block: inactive; ERp5 inh: inactive; DENV2 CPE: 43.5

Results for CCCC(=O)Nc1ccc2c(c1)C(=O)N(C)C[C@H](OC)[C@@H](C)CN(C(=O)C1CCCC1)[C@H](C)CO2 ?
SIRT5 block: inactive; ERp5 inh: inactive; DENV2 CPE: 35

Results for COc1cc(/C=C/C(=O)O)cc(S(=O)(=O)Nc2cccc(S(=O)(=O)N3CCOCC3)c2)c1OC ?
PDI inh: inactive; SIRT5 block: 22.0; ERp5 inh: inactive; DENV2 CPE: inactive; Rtt109 HAT inh: inactive

How did CCCCN(C=O)c1c(CC)nc2ccc(C(=O)N3CCN(C(C)=O)CC3)cn12 do in these assays?
PDI inh: inactive; SIRT5 block: inactive; ERp5 inh: inactive; DENV2 CPE: inactive

Results for O=C([C@H]1[C@H](CO)[C@H]2Cn3c(ccc(-c4cccnc4)c3=O)[C@@H]1N2CCC(F)(F)F)N1CCCCC1 ?
SIRT5 block: inactive; ERp5 inh: inactive; DENV2 CPE: inactive

What do the screens show for `C[C@@H]1CN([C@@H](C)CO)C(=O)c2cc(NC(=O)Nc3cccc4ccccc34)ccc2O[C@@H](C)CCCCO[C@H]1CN(C)C(=O)CCCN(C)C`?
SIRT5 block: inactive; ERp5 inh: inactive; DENV2 CPE: inactive

Results for C[C@H]1CCCCO[C@@H](CN(C)C(=O)Nc2ccccc2)[C@@H](C)CN([C@@H](C)CO)C(=O)c2cc(NS(=O)(=O)c3cn(C)cn3)ccc2O1 ?
SIRT5 block: inactive; ERp5 inh: inactive; DENV2 CPE: inactive

How did C[C@@H]1CCCCO[C@@H](CN(C)Cc2ccc(C(F)(F)F)cc2)[C@H](C)CN([C@H](C)CO)C(=O)c2cc(NS(=O)(=O)c3ccc(Cl)cc3)ccc2O1 do in these assays?
SIRT5 block: 16; ERp5 inh: inactive

What do the screens show for `COc1ccc(-n2c(C)cc(C)c(C(C)=O)c2=S)cc1`?
PDI inh: inactive; SIRT5 block: 27; ERp5 inh: inactive; DENV2 CPE: inactive; Rtt109 HAT inh: inactive

What do the screens show for `O=C(C[C@H]1CC[C@H]2[C@@H](COC[C@@H](O)CN2C(=O)c2ccc3c(c2)OCO3)O1)NCCN1CCCC1`?
SIRT5 block: inactive; ERp5 inh: inactive; DENV2 CPE: 27

What do the screens show for `COc1ccc(S(=O)(=O)Nc2ccc3c(c2)C(=O)N([C@H](C)CO)C[C@H](C)[C@H](CN(C)S(=O)(=O)c2ccc(Cl)cc2)OCCCC[C@@H](C)O3)cc1`?
SIRT5 block: inactive; ERp5 inh: inactive; DENV2 CPE: inactive

Results for CCNC(=O)C[C@H]1CC[C@H]2[C@H](COc3ccc(NC(=O)c4cscn4)cc3C(=O)N2C)O1 ?
SIRT5 block: inactive; ERp5 inh: inactive; DENV2 CPE: inactive

How did O=C(CSCc1ccc([N+](=O)[O-])cc1)Nc1ccc(S(=O)(=O)N2CCCCCC2)cc1 do in these assays?
PDI inh: inactive; SIRT5 block: inactive; ERp5 inh: inactive; DENV2 CPE: 80; Rtt109 HAT inh: inactive

Results for COc1cccc(S(=O)(=O)N[C@@H]2CC[C@@H](CCn3cc(-c4ccccn4)nn3)O[C@@H]2CO)c1 ?
SIRT5 block: inactive; ERp5 inh: inactive; DENV2 CPE: inactive

How did CCc1cc(=O)oc2cc(C)cc(OC(C)C(=O)NC(Cc3c[nH]c4ccc(O)cc34)C(=O)O)c12 (configuration not stated) do in these assays?
SIRT5 block: inactive; ERp5 inh: inactive; DENV2 CPE: 68; Rtt109 HAT inh: inactive

What do the screens show for `C[C@@H]1CCCCO[C@@H](CN(C)C(=O)Cc2ccccc2)[C@H](C)CN([C@H](C)CO)C(=O)c2cc(NS(=O)(=O)c3cccs3)ccc2O1`?
SIRT5 block: inactive; ERp5 inh: inactive; DENV2 CPE: 61.2

How did O=C(C[C@@H]1CC[C@@H](NS(=O)(=O)c2ccccc2)[C@@H](CO)O1)NCc1ccncn1 do in these assays?
SIRT5 block: inactive; ERp5 inh: inactive; DENV2 CPE: inactive

How did C[C@@H](O)C#Cc1ccc([C@@H]2[C@@H](CO)N3CCCCN(S(=O)(=O)c4ccccc4)C[C@@H]23)cc1 do in these assays?
SIRT5 block: inactive; ERp5 inh: inactive; DENV2 CPE: inactive

Results for CS(=O)(=O)NCCSCc1ccco1 ?
PDI inh: inactive; SIRT5 block: inactive; ERp5 inh: inactive; DENV2 CPE: inactive; Rtt109 HAT inh: 53

How did COc1ccccc1S(=O)(=O)N(C)C[C@H]1OCc2ccccc2-c2c(n(C)c3ccccc23)C(=O)N([C@H](C)CO)C[C@@H]1C do in these assays?
SIRT5 block: 15; ERp5 inh: inactive; DENV2 CPE: inconclusive

How did Cc1noc(C)c1S(=O)(=O)Nc1ccc2c(c1)C(=O)N([C@H](C)CO)C[C@@H](C)[C@H](CN(C)Cc1ccc(C(F)(F)F)cc1)OCCCC[C@H](C)O2 do in these assays?
SIRT5 block: 18; ERp5 inh: inactive; DENV2 CPE: inactive

Results for CN1c2ccc(-c3cccc(C#N)c3)cc2[C@@H]2[C@@H](CCN2S(=O)(=O)c2cccc(F)c2)[C@@H]1CO ?
DENV2 CPE: 73

What do the screens show for `CCS(=O)(=O)N1CC(=O)N2[C@@H](CO)[C@H](c3ccc(C#Cc4ccc(F)cc4)cc3)[C@@H]2C1`?
SIRT5 block: inactive; ERp5 inh: inactive; DENV2 CPE: inactive

Results for O=C(C[C@@H]1C[C@H]2c3cc(NC(=O)C4CCC4)ccc3O[C@H]2[C@@H](CO)O1)NCc1ccc(Cl)cc1 ?
SIRT5 block: inactive; ERp5 inh: inactive; DENV2 CPE: inactive
